PLAP activator = activators of human placental alkaline phosphatase; P05187; activation fold at 20 µM; AID 696; 96,000 tested, 1.2% active; purified PLAP enzyme, luminescent substrate read-out; stronger effect = higher value; in the data active means activation fold above about 2
hDAT+cocaine = modulates human dopamine transporter uptake under cocaine. B-score at 10 µM. 110,000 tested, 1.3% active. Q01959. LLC-PK1 hDAT cells, [14C]-dopamine uptake with cocaine IC80; actives deviate in either direction;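 active means Z score or B-score, a plate-position-corrected score, falls beyond the plate's 99.7% confidence bounds, in either direction; inactive means both scores lie inside the 99.7% bounds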;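 further: scored against the spread of the other compound wells on the same plate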
PostGolgi ctrl = inhibits growth of the yeast control strain. efflux-deficient yeast background strain, growth absorbance A615, 16 h. inhibition, % at 10 µM. 98,000 tested, 5% active. AID 738
Cav32 inh = blocks human Cav3.2 T-type calcium channel | O95180 | Cav3.2-expressing cells, Fluo-4 calcium fluorescence FDSS; stronger effect = lower value | B-score at 10 µM | 100,000 tested, 4% active | AID 449739;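 active means single-dose well whose peak fluorescence ratio is a statistical outlier from its plate by either plate-standardised score or position-corrected B-score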
PostGolgi yeast = growth inhibition of a yeast mutant, post-Golgi transport screen; AID 739; 98,000 tested, 0.9% active; post-Golgi transport phenotypic cell assay; inhibition, % at 10 µM;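 further: yeast cells grown in 1536-well plates; yeast grown about 18 h at 30C before absorbance read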
* hit, by the source's call; / = not tested or not shown. Rows were chosen to be rich in hits. Some 9.6% of all compounds tested hit in one or more screens of this group. Unless noted, no stated cut-off is given here; in the data, active means inhibition above about 30%; inactive means the rest.

SMILES	PLAP activator	hDAT+cocaine	PostGolgi ctrl	Cav32 inh	PostGolgi yeast
CSC1=NC(NCCCO)c2c(sc3c2CC(C)(C)OC3)N1 (stereo not given)	1.2	0.41	-1	1.3	3
CCC(CC)C(=O)Nc1cccc(C(=O)Nc2ccc(S(=O)(=O)Nc3ccc(C)cc3)cc2)c1	1.1	-0.41	5	-2.4	4
N#C/C(=C(/O)CSc1nnc(Cc2cccs2)n1C1CCCCC1)c1nc2ccccc2[nH]1	2.7*	0.067	-12	-3.8	-5
C=CCN(CC(=O)c1sc(C(=O)OCC)nc1C)c1cccc(Br)c1	/	-0.66	/	-2.2	/
COc1cccc(OCC(O)CN2CCC(Cc3ccccc3)CC2)c1 (stereo not given)	1.5	-1.3	4	-4.2*	5
O=c1c2cc3c(cc2[nH]c(=S)n1CCN1CCOCC1)OCO3	1	-0.99	36*	/	-1
CCOC(=O)C1=C(C)NC(=O)NC1/C(C)=C/c1ccccc1 (stereo not given)	0.9	-1.3	13	-0.0083	1
O=C(O)c1ccc(S(=O)(=O)NC2CCCCC2)cc1	1	-0.31	-11	-1	-9
CCOC(=O)CN1C(=O)C(O)(CC(=O)c2ccc3c(c2)CCCC3)c2ccccc21 (stereo not given)	/	1.1	/	-7.3*	/
Cc1ccc(C)c(N2CCN(C(=O)Cn3c(=O)[nH]c4ccsc4c3=O)CC2)c1	1.2	1.4	5	-1.5	-4
Cn1c(=O)c2c(nc(N3CCCCC3)n2CCSc2nc3ccccc3s2)n(C)c1=O	1.3	0.39	10	-1.7	5
COc1cc(C2C(C#N)=C(N)Oc3n[nH]c(C)c32)cc2c1OCO2 (stereo not given)	2*	0.92	-1	-0.14	3
C=CCOc1ccc2ccccc2c1/C=N/O	0.9	0.2	17	-1.5*	1
CC(C)CNc1cc(N2CCCC2)ccc1[N+](=O)[O-]	0.9	-0.0073	22	-0.54	-1
NS(=O)(=O)c1ccc(N2N=C(c3ccc(Br)cc3)CC2c2ccc(F)cc2)cc1 (stereo not given)	1.4	2.3	86*	-0.12	16
N#Cc1nc(Cc2ccccc2)oc1NCc1ccccc1	/	-0.31	/	-5.4*	/
Cc1nn(C(C)(C)C)c(OC(=O)c2ccc3c(c2)OCO3)c1Sc1ccccc1	1.3	0.001	10	-4.9*	-8
COC(=O)c1ccc(CNC(=O)CSc2nnc(COc3ccccc3)n2C)o1	1	0.34	26	0.039	-5
CCN(CC)S(=O)(=O)c1ccc(NCc2ccccc2)nc1	0.8	-1.1	38*	0.2	-4
CCN(CC)S(=O)(=O)c1cccc(-c2nnc(SCC#N)n2Cc2ccccc2)c1	1.6	-0.077	33*	1.8	-4
Cc1ccc(N(C(=O)Cn2nnc3ccccc32)C(C(=O)NCc2ccco2)c2ccc(C)o2)cc1 (stereo not given)	1.5	-0.2	19	-4.3*	6
COC(=O)c1cc(OC)c(OC)cc1NC(=O)CC1CCCCC1	1.5	1.6	42*	-1.1	2
O=C(Nc1ccccc1C(F)(F)F)N1CCC(n2c(=O)[nH]c3ccccc32)CC1	/	0.086	2	-0.32	-8
Fc1ccc(Cn2c(SCc3ccc(F)c(F)c3)nnc2C(F)(F)F)cc1	0.9	0.5	22	-3.8*	7
CN(C)S(=O)(=O)c1ccc(N2CCCC2)c(C(=O)NC(c2ccccc2)c2ccccc2)c1	1.3	-0.22	-9	-4.3*	17
SMILES	PLAP activator	hDAT+cocaine	PostGolgi ctrl	Cav32 inh	PostGolgi yeast
Cc1cc(N2CCOCC2)c2c(N)c(Br)cc(C)c2n1	2*	-0.77	-1	0.032	-3
CC12CCC(C(=O)NCc3ccco3)(OC1=O)C2(C)C (stereo not given)	1	-0.013	2	0.013	0
COc1ccc(O)c(-c2cc(-c3cccc(Br)c3)n[nH]2)c1	1.7	/	74*	/	93*
OCc1nc2ccccc2n1CCCOc1ccc(Br)cc1	1.6	2.1	45*	-1.7	1
Cc1cc(C(=O)CSc2ccc(F)cc2)cc(C)c1OC(=S)N(C)C	1	0.92	4	-0.82	-5
CCOc1cc(C=O)c(Br)cc1OC1CCCC1	1.2	0.83	18	-0.11	8
COC(=O)c1ccc2c(c1)N(Cc1cc(C)ccc1C)C(=O)c1ccccc1S2=O (stereo not given)	/	/	/	-2	/
CCOC(=O)c1c(NC(=O)CSc2ncn[nH]2)sc(C)c1C	2*	-0.0039	5	-1.1	-1
Nc1c(C(=O)Nc2ccc(Br)cc2)sc2nc(-c3ccco3)ccc12	1.3	1.5	-2	-1	12
Cc1ccc(Cl)cc1N1CCN(C(=O)Cc2cn(C)c3ccccc23)CC1	2*	1.6	10	-1.5	1
CCn1cc(SCC(=O)NCc2ccc3c(c2)OCO3)c2ccccc21	0.9	-0.049	36*	-3.9*	-5
Brc1ccccc1-c1nnc(CSc2nnc3sc4ccccc4n23)o1	1.8	-0.31	-1	1.2	1
O=[N+]([O-])c1ccc(C2CCCC/C2=N/OCc2ccccc2F)c([N+](=O)[O-])c1 (stereo not given)	0.8	-0.54	20	-6.5*	-1
CC(C)(C)CN1C(N)=NC[C@@H]1Cc1ccc(O)cc1	/	-3.8*	/	0.14	/
C=C(Cl)COc1ccc2c(CCCC)cc(=O)oc2c1	0.6	-0.021	31*	-1.3	-1
COc1ccc(-c2nnc3sc(-c4ccco4)nn23)cc1OC	1.4	-0.9	18	0.85	-2
CC(C)C(=O)N1CCN(c2c(Cl)cccc2[N+](=O)[O-])CC1	1	0.23	6	-1.3	-7
CCOC(=O)c1c(NC(=O)CN2CCOCC2)sc2c1CC(C)(C)OC2	1.9	0.99	8	-0.61	-5
c1ccc(CSc2nnc(-c3ccco3)n2Cc2ccco2)cc1	1.4	-0.17	23	-2.3	21
Cc1ccc(O)c(-c2cc(C(=O)NCc3ccncc3)[nH]n2)c1	2.9*	2.4	-2	-1.6	6
CN(CCOc1ccc(Cl)cc1)c1ccc(S(=O)(=O)N2CCCCC2)cn1	1.3	0.95	15	-6.4*	-1
COc1cccc(C(=O)O/N=C/c2ccc(Sc3ccc(C)cc3)nc2)c1	0.8	-0.47	11	0.35	-4
COc1cccc(C2(CSc3nnc(-c4cc(OC)c(OC)c(OC)c4)o3)OCCO2)c1	1.3	/	19	/	4
CC(=O)Nc1ccc(C(=O)CSc2nnnn2C(C)C)cc1	0.9	-0.12	-4	0.87	-4
Cc1cc(NC(=O)Cn2nc3c(cc2=O)CCCC3)ccc1Br	1.3	1.3	19	-6.2*	-3
N#Cc1c(NC(=S)NC(=O)Cc2cccs2)sc2c1CCCCC2	1.1	/	20	/	-2
Cc1[nH]nc2c1C1(CCC(c3ccccc3)CC1)C(C#N)=C(N)O2 (stereo not given)	0.9	-1.2	31*	-0.17	-7
CCOC(=O)c1c(NS(=O)(=O)Cc2ccccc2)sc2c1CCCC2	1.6	-0.5	36*	-4.2*	6

High-throughput results from PubChem.
